Our source for the Potency values is PubChem BioAssay (NCATS).

Assay [1] relates to MKL-2. The experiment in a line: qHTS assay to identify novel small-molecules to repurpose for Merkel cell carcinoma treatment (AID 1296009). Also: nearly all actives have a fitted effect of over 60% in size. The following applies: MCC and control cell lines, CellTiter-Glo viability, 72 h; series mostly up to 46 µM. The procedure, abridged: (§1)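 72 hr, 37 degree celsius; NPC 8-pt / MIPE 11-pt dose response; compound pinned in DMSO; CellTiter-Glo, 10 min RT, luminescence; normalized to no-cell and DMSO controls.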
For orientation: qHTS replaces the single test concentration by a dilution series.

Assay [2] relates to UISO. The description is as above. The settings on record: MCC and control cell lines, CellTiter-Glo viability, 72 h; series mostly up to 46 µM. The procedure, abridged:
as §1
For orientation: ATP-based viability assays read luminescence as a measure of living cells.

Assay [3] relates to WaGa. The description is as above. The settings on record: MCC and control cell lines, CellTiter-Glo viability, 72 h; series mostly up to 46 µM. In outline:
as §1

The test system of assay [4] is C33A. The experiment in a line: Primary qHTS to identify gynecologic anti-cancer compounds using libraries of approved drugs and bioactive compounds (AID 1345084). Also: nearly all actives have a fitted effect of over 55% in size. The settings on record: Gynecologic cancer cell panel viability, ATPlite luminescence, 48 h; series mostly up to 57.5 µM. The procedure, abridged:
(§2)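 48 h compound exposure at 37 C, 5% CO2; five-point qHTS. ATPlite luminescence readout of cell ATP.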

In assay [5] the test system is CAOV3. The assay is described as above. The settings on record: Gynecologic cancer cell panel viability, ATPlite luminescence, 48 h; series mostly up to 57.5 µM. In outline: as §2
Assay [6] has as its system CASKI. The description is as above. The following applies: Gynecologic cancer cell panel viability, ATPlite luminescence, 48 h; series mostly up to 57.5 µM. In outline: as §2
Assay [7] relates to Es-2. Described as above. The following applies: Gynecologic cancer cell panel viability, ATPlite luminescence, 48 h; series mostly up to 57.5 µM. In outline:
as §2

Assay [8] concerns HeLa. The description is as above. The settings on record: Gynecologic cancer cell panel viability, ATPlite luminescence, 48 h; series mostly up to 57.5 µM. In outline: as §2
For assay [9], the system named is Hek293T. Described as above. The following applies: Gynecologic cancer cell panel viability, ATPlite luminescence, 48 h, control line for the selectivity index; series mostly up to 57.5 µM. The procedure, abridged: as §2

Several values for one entry are separate records, joined by “and”; a condition that tells them apart may be missing. Equal values may be shown once. Records with an inconclusive call do not appear. Unmarked numbers belong to inactive results. Activity calls are given as the source filed them. Calls follow the shape of the dose curve; as a rule, active = well fitted curve in the direction sought with a large enough effect; inconclusive = small, poorly fitted or top-dose-only effect, or another doubt; inactive = no such curve, though single readings can be large; an effect the other way counts as inactive or inconclusive.
Potency is read from the fitted curve at half-maximal effect.

Consider `OCc1ccccc1O`, for which the Potency entry in assay [1], in assay [2], in assay [3], in assay [4], in assay [5] and in assay [6] was “inactive” each time. Also, the Potency result in [7], in assay [8] and in assay [9] was “inactive” in each case.

Turning to `CCN(CCCCOC(=O)c1ccc(OC)c(OC)c1)C(C)Cc1ccc(OC)cc1` (centres undefined), the Potency entry in assay [1], in assay [2], in assay [3], in assay [4], in assay [5] and in [6] was “inactive” throughout. Moreover, the Potency result in [7], in [8] and in [9] was “inactive” each time.

On to `CNC(=O)CN(CCN(CCN(CC(=O)[O-])CC(=O)NC)CC(=O)[O-])CC(=O)[O-].O.[Gd+3]`, for which the Potency result in assay [1], in assay [2], in assay [3], in assay [4], in [5] and in assay [6] was “inactive” each time. The Potency entry in assay [7], in assay [8] and in assay [9] was “inactive” each time.

Regarding `OC[C@@H](O)[C@@H](O[C@@H]1O[C@H](CO)[C@H](O)[C@H](O)[C@H]1O)[C@H](O)[C@@H](O)CO`, the Potency entry in [1], in assay [2], in assay [3], in assay [4], in assay [5] and in [6] was “inactive” each time. Further, the Potency result in assay [7], in assay [8] and in assay [9] was “inactive” throughout.

With `NCCc1ccn[nH]1`, the Potency entry in [1], in assay [2], in assay [3], in [4], in assay [5] and in assay [6] was “inactive” each time. Moreover, the Potency result in [7], in [8] and in assay [9] was “inactive” each time.

On to `Oc1cc(O)c2c(c1)O[C@H](c1ccc(O)c(O)c1)[C@H](O)C2`, for which the Potency result in [1], in [2], in assay [3], in [4], in assay [5] and in assay [6] was “inactive” in each case. Besides, the Potency result in [7], in [8] and in [9] was “inactive” throughout.

On to `CC(C)n1nc(-c2cc3cc(O)ccc3[nH]2)c2c(N)ncnc21`, for which the Potency is 8.41 µM (active) in assay [1]; 9.44 µM (active) in assay [2]; 2.99 µM (active) in [3]; 0.794 µM (active) in [4]; 1.58 µM (active) in assay [5]; 8.91 µM (active) and 15.8 µM (active) in assay [6]. Also, the Potency in assay [7] was 3.16 µM (active) and 2.24 µM (active); in assay [8], 17.8 µM (active) and 14.1 µM (active); in assay [9] it was 3.98 µM (active).

As for `CC(=O)Oc1ccc(C(=C2CCCCC2)c2ccc(OC(C)=O)cc2)cc1`, the Potency entry in [1], in [2], in assay [3], in [4], in assay [5] and in assay [6] was “inactive” each time. For the same molecule, the Potency entry in [7], in [8] and in assay [9] was “inactive” in each case.

In the case of `NC(CO)(CO)CO`, the Potency entry in assay [1], in [2], in [3], in [4], in assay [5] and in [6] was “inactive” in each case. The Potency entry in [7], in [8] and in [9] was “inactive” each time.

Take `CCCCC(=O)O[C@]1(C(=O)CO)CC[C@H]2[C@@H]3CCC4=CC(=O)CC[C@]4(C)[C@H]3[C@@H](O)C[C@@]21C`: the Potency result in [1], in assay [2], in assay [3], in assay [4], in assay [5] and in assay [6] was “inactive” each time. The Potency result in assay [7], in [8] and in [9] was “inactive” in each case.

Turning to `CCCCCCCCCCCCCCCCCC(=O)OCC(O)CO` (centres undefined), the Potency entry in assay [1], in assay [2], in assay [3], in assay [4], in assay [5] and in assay [6] was “inactive” in each case. Further, the Potency result in assay [7], in [8] and in assay [9] was “inactive” throughout.

With `CN=C(NC#N)Nc1ccc(C2=NNC(=O)CC2C)cc1` (centres undefined), the Potency result in assay [1], in [2], in assay [3], in [4], in assay [5] and in assay [6] was “inactive” each time. The Potency entry in assay [7], in assay [8] and in assay [9] was “inactive” in each case.

With `CC(C)(Oc1ccc(Cl)cc1)C(=O)O`, the Potency result in assay [1], in assay [2], in assay [3], in assay [4], in assay [5] and in [6] was “inactive” in each case. Besides, the Potency result in assay [7], in assay [8] and in [9] was “inactive” in each case.

On to `CC(=O)CC(c1ccc([N+](=O)[O-])cc1)c1c(O)c2ccccc2oc1=O` (centres undefined), for which the Potency result in assay [1], in [2], in assay [3], in assay [4], in assay [5] and in assay [6] was “inactive” throughout. Also, the Potency entry in assay [7], in [8] and in [9] was “inactive” each time.

In the case of `CCN(CC)C(=O)N1CCN(C)CC1`, the Potency entry in assay [1], in [2], in assay [3], in [4], in assay [5] and in assay [6] was “inactive” in each case. Moreover, the Potency result in assay [7], in assay [8] and in [9] was “inactive” throughout.

Turning to `O=C(Nc1ccc(Oc2ccc(Cl)cc2)c(Cl)c1)c1cc(I)cc(I)c1O`, the Potency result in assay [1], in [2], in assay [3], in assay [4], in [5] and in assay [6] was “inactive” in each case. For the same molecule, the Potency result in assay [7], in assay [8] and in assay [9] was “inactive” in each case.

In the case of `Cc1cc(=O)n(-c2ccccc2)n1C`, the Potency entry in assay [1], in assay [2], in assay [3], in assay [4], in assay [5] and in assay [6] was “inactive” in each case. The Potency result in assay [7], in [8] and in [9] was “inactive” each time.

In the case of `NC[C@H]1O[C@H](O[C@H]2[C@H](O)[C@@H](O[C@H]3O[C@H](CO)[C@@H](O)[C@H](N)[C@H]3O)[C@H](N)C[C@@H]2N)[C@H](N)[C@@H](O)[C@@H]1O`, the Potency entry in assay [1], in [2], in assay [3], in assay [4], in assay [5] and in [6] was “inactive” each time. In addition, the Potency result in assay [7], in [8] and in assay [9] was “inactive” each time.

`Cc1ncc(CSSCc2cnc(C)c(O)c2CO)c(CO)c1O`: the Potency result in assay [1], in assay [2], in assay [3], in [4], in assay [5] and in [6] was “inactive” each time. The Potency entry in assay [7], in assay [8] and in assay [9] was “inactive” each time.

Take `CC1=C(C(=O)O)N2C(=O)[C@@H](NC(=O)[C@H](N)c3ccc(O)cc3)[C@H]2SC1`: the Potency entry in [1], in [2], in [3], in assay [4], in assay [5] and in [6] was “inactive” in each case. Also, the Potency entry in assay [7], in [8] and in assay [9] was “inactive” throughout.

In the case of `C[C@@H](CN(C)C)CN1c2ccccc2Sc2ccccc21`, the Potency in [1] is 23.7 µM (active). For the same molecule, the Potency entry in [2], in assay [3], in [4], in assay [5], in assay [6] and in assay [7] was “inactive” in each case. Besides, the Potency entry in assay [8] and in assay [9] was “inactive” in each case.
